The panel holds about 83,000 compounds, 20% with a hit somewhere; the sample as a whole holds those more often.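 Method: cells in 96-well plates; compound added at one concentration; 48 h incubation; percent growth measured; values under 10 scored active.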 Values without a mark were called inactive. Calls of active or inactive are those of the source.

Test systems include SK-MEL-2 melanoma; EKVX NSCLC; SN12C renal; UO-31 renal; TK-10 renal; ACHN renal; A498 renal; CCRF-CEM leukemia; MOLT-4 leukemia; SR leukemia; RPMI-8226 leukemia; OVCAR-8 ovarian; OVCAR-5 ovarian; OVCAR-4 ovarian; IGROV1 ovarian; OVCAR-3 ovarian; HS 578T breast; NCI/ADR-RES ovarian; SK-OV-3 ovarian.
Holding throughout (test): NCI-60 one-dose screen, 48 h (100 = growth as untreated, 0 = no growth, -100 = all killed)
Holding throughout (settings): 10 µM unless noted

As for `COc1cc(NC(=O)c2cc(OC)c3ccn(C)c3c2)cc2c1C[C@]1(C)CC[C@@H](O)C(C)(C)[C@H]1O2`, the growth in the assay with SK-MEL-2 melanoma is 31.1%; in the assay on EKVX NSCLC it was 65.2%; with SN12C renal it was 86.6%; with UO-31 renal, 2.9% (active); with TK-10 renal it was 90%; with ACHN renal, 36.6%. For the same compound, the growth in the assay on A498 renal was 1.9% (active); in the assay on CCRF-CEM leukemia it was 19.6%; with MOLT-4 leukemia it was 6.92% (active); with SR leukemia, 19.2%; in the assay with RPMI-8226 leukemia it was -16.6% (active); in the assay on OVCAR-8 ovarian it was 75.8%. Also, the growth was 81.4% in the assay with OVCAR-5 ovarian; 84.6% in the assay on OVCAR-4 ovarian; 68% in the assay with IGROV1 ovarian; 80.7% in the assay with OVCAR-3 ovarian; 10.2% with HS 578T breast; 82.6% with NCI/ADR-RES ovarian.
`O=C(Nc1ccccc1F)Nc1ccccc1Cl`: the growth with SK-MEL-2 melanoma is 109%; with EKVX NSCLC, 73.2%; in the assay on SN12C renal, 104%; with UO-31 renal, 98.2%; with TK-10 renal, 125%; with ACHN renal, 90.8%. Further, the growth was 85.8% in the assay with A498 renal; 86.9% with CCRF-CEM leukemia; 69.3% in the assay with MOLT-4 leukemia; 78.8% in the assay on RPMI-8226 leukemia; 101% in the assay with OVCAR-8 ovarian; 102% with OVCAR-5 ovarian. Besides, the growth is 73% in the assay with OVCAR-4 ovarian; 104% with SK-OV-3 ovarian; 102% with OVCAR-3 ovarian; 103% in the assay with HS 578T breast; 88.9% in the assay with NCI/ADR-RES ovarian.
On to `CCC1CN2C(=N1)c1ccccc1-c1cc(Cl)ccc12` (stereo not drawn), for which the growth in the assay with SK-MEL-2 melanoma was -14.9% (active); in the assay on EKVX NSCLC it was 22.9%; with SN12C renal, 18.5%; in the assay with UO-31 renal it was -43% (active); in the assay on TK-10 renal, 34.7%; in the assay on ACHN renal, 2.38% (active). Further, the growth was 56.9% with A498 renal; 13.4% in the assay with CCRF-CEM leukemia; -24.8% (active) in the assay on MOLT-4 leukemia; -9.43% (active) in the assay with RPMI-8226 leukemia; -5.17% (active) with OVCAR-8 ovarian; 35.6% in the assay on OVCAR-5 ovarian. In addition, the growth was 26.6% in the assay with OVCAR-4 ovarian; 29.6% in the assay with SK-OV-3 ovarian; 20.4% in the assay on OVCAR-3 ovarian; 89.1% in the assay on HS 578T breast; 21.3% with NCI/ADR-RES ovarian.
Take `CCCc1nn2c(CCC(=O)c3nc4ccc([N+](=O)[O-])cc4[nH]3)nnc2s1`: the growth was 87.5% in the assay with SK-MEL-2 melanoma; 95.6% with EKVX NSCLC; 101% in the assay on SN12C renal; 80.7% in the assay with UO-31 renal; 133% in the assay on TK-10 renal; 102% in the assay with ACHN renal. The growth is 123% in the assay with A498 renal; 109% in the assay with CCRF-CEM leukemia; 133% in the assay with RPMI-8226 leukemia; 109% with OVCAR-8 ovarian; 97.5% in the assay on OVCAR-5 ovarian; 100% in the assay on OVCAR-4 ovarian. The growth was 110% with SK-OV-3 ovarian; 101% in the assay on IGROV1 ovarian; 109% in the assay on OVCAR-3 ovarian; 91.1% in the assay with HS 578T breast; 104% in the assay with NCI/ADR-RES ovarian.
With `NC(CSC(c1ccccc1)(c1ccccc1)c1ccc(F)cc1)C(=O)O` (stereo not drawn), the growth in the assay with SK-MEL-2 melanoma was -30.6% (active); in the assay with EKVX NSCLC it was 7.52% (active); in the assay with SN12C renal, 39%; with UO-31 renal, 25.3%; in the assay with TK-10 renal, 64.8%; with ACHN renal, 56.8%. Also, the growth in the assay on A498 renal was 58.2%; in the assay on CCRF-CEM leukemia it was 11.1%; in the assay with MOLT-4 leukemia, 9.44% (active); with RPMI-8226 leukemia, -25.9% (active); in the assay with OVCAR-8 ovarian, 11.1%; in the assay on OVCAR-5 ovarian it was 34.9%. For the same compound, the growth in the assay on OVCAR-4 ovarian was 48.8%; in the assay with SK-OV-3 ovarian it was 34.3%; in the assay with OVCAR-3 ovarian, -39.5% (active); with HS 578T breast, 16.9%; in the assay on NCI/ADR-RES ovarian, 37.5%.
For the compound `Fc1cccc(F)c1C#Cc1ccc2cccnc2c1`, the growth in the assay with SK-MEL-2 melanoma is 84.4%; in the assay with EKVX NSCLC it was 68.6%; in the assay on SN12C renal it was 88.3%; in the assay on UO-31 renal it was 53.5%; in the assay with TK-10 renal, 88.4%; with ACHN renal it was 88.5%. For the same compound, the growth was 99.7% in the assay on A498 renal; 83.7% in the assay with CCRF-CEM leukemia; 71.6% in the assay on MOLT-4 leukemia; 75.4% in the assay on SR leukemia; 70.2% in the assay with RPMI-8226 leukemia; 87.3% in the assay with OVCAR-8 ovarian. For the same compound, the growth in the assay with OVCAR-5 ovarian was 136%; in the assay on OVCAR-4 ovarian, 75.1%; in the assay with IGROV1 ovarian, 56.3%; with OVCAR-3 ovarian, 83.5%; in the assay with HS 578T breast, 91.6%; in the assay with NCI/ADR-RES ovarian, 90.8%.
Turning to `O=C(O)c1cc2ccccc2cc1Nc1ccccc1`, the growth is 99.2% in the assay on SK-MEL-2 melanoma; 97.6% in the assay on EKVX NSCLC; 101% in the assay with SN12C renal; 82.5% in the assay with UO-31 renal; 127% in the assay on TK-10 renal; 98.8% with ACHN renal. Further, the growth is 102% in the assay with A498 renal; 94.1% in the assay with CCRF-CEM leukemia; 91.1% with MOLT-4 leukemia; 97.8% in the assay with SR leukemia; 100% with OVCAR-8 ovarian; 90.8% in the assay with OVCAR-5 ovarian. In addition, the growth in the assay on OVCAR-4 ovarian is 97.5%; in the assay on SK-OV-3 ovarian it was 106%; in the assay on OVCAR-3 ovarian, 108%; in the assay on HS 578T breast, 121%; in the assay on NCI/ADR-RES ovarian, 93%.
As to `O=C1CN(CCN2CC(=O)NC(=O)C2)CC(=O)N1`, the growth in the assay on SK-MEL-2 melanoma was 113%; with EKVX NSCLC it was 84.4%; in the assay on SN12C renal, 104%; with UO-31 renal, 71.8%; in the assay with TK-10 renal, 107%; in the assay on ACHN renal, 103%. In addition, the growth is 103% with A498 renal; 107% in the assay with CCRF-CEM leukemia; 28.5% with MOLT-4 leukemia; 88.1% in the assay with RPMI-8226 leukemia; 103% in the assay with OVCAR-8 ovarian; 93.2% in the assay on OVCAR-5 ovarian. In addition, the growth was 96.1% in the assay on OVCAR-4 ovarian; 102% in the assay with SK-OV-3 ovarian; 113% with OVCAR-3 ovarian; 102% with HS 578T breast; 99.9% with NCI/ADR-RES ovarian.
